Rows were chosen to be rich in hits. Some 2.6% of all compounds tested hit in one or more screens of this group.
COUP-TFII inh: blocks human COUP-TFII nuclear receptor | P24468 | HEK293T NGFI-A luciferase reporter, luminescence | inhibition, % at 8.6 µM | hit rate 0.7% among 370,000;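 active means inhibition above a per-plate cutoff, mean inhibition of test wells between control levels plus 3 SD, cut at about 38% in these data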;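 further: cells cotransfected with COUP-TFII expression vector driving the NGFI-A reporter; 0% = median of COUP-TF2 test wells and 100% = reporter-only cells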
Target sequence (P24468 whole entry, looked up): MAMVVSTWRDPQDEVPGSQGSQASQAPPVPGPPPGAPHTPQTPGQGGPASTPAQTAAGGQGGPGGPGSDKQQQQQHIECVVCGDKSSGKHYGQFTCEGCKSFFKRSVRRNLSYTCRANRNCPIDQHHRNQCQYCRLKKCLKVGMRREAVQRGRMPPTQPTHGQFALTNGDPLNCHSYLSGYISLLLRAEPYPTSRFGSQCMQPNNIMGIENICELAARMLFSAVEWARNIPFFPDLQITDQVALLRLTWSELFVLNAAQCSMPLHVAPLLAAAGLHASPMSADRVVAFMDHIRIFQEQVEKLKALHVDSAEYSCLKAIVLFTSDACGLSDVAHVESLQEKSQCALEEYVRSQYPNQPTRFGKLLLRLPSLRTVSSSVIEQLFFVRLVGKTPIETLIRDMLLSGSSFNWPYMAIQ
Jurkat NFkB inh: lowers PMA/ionomycin-induced NF-kB signal in Jurkat cells; PMA/ionomycin-induced NF-kB luciferase reporter, luminescence; inhibition, % at 4 µM; hit rate 0.53% among 330,000; in the data active means inhibition above about 50%
Cardio protect: protects H9c2 cardiomyocytes from peroxide injury | H2O2 injury protection, ATPLite, 2 h | protection from H2O2 cell death, % at 20 µM | hit rate 0.63% among 360,000 | AID 588492;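 active means compounds giving at least 50% protection of heart cells from peroxide-induced death in the single-dose screen, raw or plate-pattern-corrected value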;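 further: 0% = DMSO wells with peroxide and 100% = DMSO wells without peroxide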
TAG inh: inhibitors of triacylglycerol accumulation; H9c2 cells, Nile Red lipid (TAG) fluorescence; cells loaded with 200 µM oleic acid; inhibition, % at 12.5 µM; hit rate 0.66% among 230,000;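 active means pattern-corrected inhibition of lipid staining of at least 50% with the nuclear-stain viability signal not falling by more than 50%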;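 further: 0% = DMSO wells and 100% = triacsin C control wells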
697 NFkB inh: inhibitors of the PMA/ionomycin-induced NF-kB reporter in 697 B cells. 697 B-cell NF-kB luciferase reporter, 16 h. inhibition, % at 4 µM. hit rate 0.33% among 330,000. AID 435022; in the data active means inhibition above about 35%
Gli-Sufu antag: antagonists of Gli-Sufu signaling | inhibition, % at 5 µM | hit rate 0.74% among 340,000 | Sufu-KO-LIGHT fibroblasts, Gli luciferase reporter luminescence;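 active means inhibition above about 55%, limit read from the data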;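 further: 0% = DMSO-treated cells and 100% = wells with medium but no cells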
Jurkat NFkB conf: inhibitors of the PMA/ionomycin-induced NF-kB reporter in Jurkat cells, retest. shares compounds with Jurkat NFkB inh. Jurkat NF-kB luciferase, 16 h. inhibition, % at 4 µM. hit rate 27% among 2,700. AID 435020;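 active means inhibition reaching about 45% at 4 µM in either replicate, limit read from the data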;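 further: plate controls were PMA/ionomycin stimulated DMSO wells for no effect and unstimulated DMSO wells for full effect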
* marks the source's active call; other numbers are inactive results; nt = no result shown.

SMILES | COUP-TFII inh | Jurkat NFkB inh | Cardio protect | TAG inh | 697 NFkB inh | Gli-Sufu antag | Jurkat NFkB conf
COc1ccccc1-c1nnc(NC(=O)c2ccc3c(c2)OCO3)s1 | 7 | 57* | -15 | 18 | 17 | -19 | 5
COc1ccc(C(=O)c2ccc3oc(-c4ccc(OC)cc4)c(C#CCCO)c3c2)cc1 | 0 | -22 | -10 | 26 | 5 | 8 | nt
COC(=O)C1CN(Cc2ccc(F)cc2)CCS(=O)(=O)N1Cc1ccc(C)cc1 (stereo not drawn) | 7 | nt | nt | nt | nt | nt | nt
O=C(Nc1ccc(NC(=O)C23CC4CC(CC(C4)C2)C3)cn1)c1ccco1 | -40 | -151 | -9 | 26 | -101 | -122 | -66
O=C(CN(C(=O)Cn1nnc(-c2ccccc2F)n1)c1cnc2ccccc2c1)NCC1CCCO1 (stereo not drawn) | 20 | 18 | -2 | 7 | 6 | 3 | nt
COc1ccc(/C=N/NC(=O)c2nnn(-c3nonc3N)c2-c2cccc(OC)c2)cc1 | -3 | -9 | -3 | nt | 12 | -5 | nt
COC(=O)C[C@@H]1CC[C@@H]2[C@@H](COc3ccc(NC(=O)Nc4ccc(F)cc4)cc3C(=O)N2C)O1 | -10 | nt | nt | nt | nt | nt | nt
C=CCN(CC#CC(=C)C)CC1CC1 | -13 | nt | nt | nt | nt | nt | nt
CCN1CCN(c2ccc(S(=O)(=O)N3CCCCC3)cc2NC(=O)/C=C/c2ccc([N+](=O)[O-])cc2)CC1 | -22 | 52* | -18 | -4 | -3 | 19 | 34
Cn1c(-c2ccccc2)cc2ccccc21 | -12 | -34 | -5 | nt | -8 | -3 | nt
CCOc1ccc2nc(C)cc(Nc3cccc([N+](=O)[O-])c3)c2c1 | -35 | 77* | -16 | nt | 7 | 45 | 34
COC(=O)C1CN(Cc2cn(Cc3ccc(C)cc3)nn2)CCS(=O)(=O)N1Cc1ccc(C)cc1 (stereo not drawn) | 4 | nt | nt | nt | nt | nt | nt
O=C(N/N=C/c1ccc(-c2cccc([N+](=O)[O-])c2)o1)c1ccccc1O | 1 | -1 | 35 | 0 | -1 | -1 | nt
COc1ccc(-c2noc(C3CCCN(C(=O)NC4CCC(C)CC4)C3)n2)cc1 (stereo not drawn) | -29 | nt | nt | nt | nt | nt | nt
COc1ccc(C2C3=C(CC(C)(C)CC3=O)Nc3cc4c(cc32)OCO4)cc1 (stereo not drawn) | 6 | -4 | 10 | 1 | 11 | 12 | nt
Cc1ccc(C2(C(F)(F)F)NC(=O)N3CCCN=C3S2)cc1 (stereo not drawn) | 16 | 52* | 1 | nt | 2 | -2 | 6
Brc1ccc2nc(-c3c[nH]c4ccccc34)cn2c1 | -40 | -152 | 0 | 5 | -145 | -77 | -54
Cc1cc(C)c(/C=N/NC(=O)c2nnn(-c3nonc3N)c2CN2CCC(C)CC2)c(C)c1 | 0 | 2 | -2 | nt | -9 | 35 | nt
O=C(Cc1ccccc1)Nc1ccc(S(=O)(=O)N2CCOCC2)cc1 | 1 | 18 | -6 | nt | 8 | -15 | nt
O=C(Nc1ccc(-c2nnc3n2CCCCC3)cc1)c1ccco1 | -3 | 5 | 3 | nt | 8 | -3 | nt
Cc1ccc(Nc2nc(N/N=C/c3c[nH]c4ccccc34)nc(N3CCOCC3)n2)cc1 | -23 | 89* | 26 | nt | 27 | 31 | -37
O=S1(=O)c2ccc(N3CCN(Cc4ccccc4F)CC3)cc2Oc2ccccc2CN1Cc1cn(Cc2cccc(C(F)(F)F)c2)nn1 | 2 | nt | nt | nt | nt | nt | nt
COc1ccc(C(=O)/C(=C\c2ccco2)N2C=CC=CC2=C(C#N)C#N)cc1 | nt | 65* | -6 | -27 | -3 | 43 | 49*
NC(=S)N=Nc1c(O)n(Cc2ccc(Br)cc2)c2ccccc12 | 13 | 60* | 2 | nt | -35 | 18 | 12
CC(=O)Nc1cccc(-c2csc(Nc3ccc(Cl)cn3)n2)c1 | -56 | -156 | -10 | 4 | -194 | -133 | -76
SMILES | COUP-TFII inh | Jurkat NFkB inh | Cardio protect | TAG inh | 697 NFkB inh | Gli-Sufu antag | Jurkat NFkB conf
CCOC(=O)CSc1nc2cc(C)ccc2cc1C#N | -43 | -156 | -10 | 8 | -119 | -11 | -89
CC(=O)c1cc(-c2ccc3nonc3c2)c(=O)n2c1CCC2 | -2 | nt | nt | nt | nt | nt | nt
O=S1(=O)CC2c3ccc(F)cc3CN2CN1Cc1ccccc1 (stereo not drawn) | 1 | nt | nt | nt | nt | nt | nt
CN(Cc1ccccc1Cl)C(=O)CN1C(=O)C2(OCCCO2)c2ccccc21 | 20 | nt | nt | nt | nt | nt | nt
Cc1cccc(OCC(=O)Nc2nccs2)c1C | -36 | -177 | -13 | nt | -60 | -75 | -84
Cc1ccc(CN2CCCCC(NC(=O)c3ccc(F)cc3)C2=O)cc1 (stereo not drawn) | -1 | nt | nt | nt | nt | nt | nt
Oc1cccc(/C=N/N=C/c2cccc(O)c2O)c1O | -23 | 81* | -9 | nt | -191 | 16 | -21
Cc1cccnc1Nc1nc(-c2ccc(O)cc2O)cs1 | -12 | -77 | 13 | 3 | -62 | -41 | nt
Nc1ccc(C(=O)N/N=C\c2ccc(OC(=O)c3ccccc3Cl)cc2)cc1 | -9 | -4 | 7 | nt | 4 | -4 | nt
O=C(COC(=O)Cc1n[nH]c(=O)c2ccccc12)Nc1c(Cl)cccc1C(F)(F)F | -9 | 0 | 25 | 8 | 14 | -15 | nt
COc1ccc2c(c1)CN1CN(CC(C)C)S(=O)(=O)CC21 (stereo not drawn) | -4 | nt | nt | nt | nt | nt | nt
COc1ccc2c(c1)C(C)=CC(C)(C)N2S(=O)(=O)c1ccc(NC(C)=O)cc1 | -31 | 45 | 7 | 21 | -54 | 47 | nt
CCCOCCOC(=O)c1[nH]c2c(c1C)C(=O)CC(c1cc(OC)ccc1OC)C2 (stereo not drawn) | 5 | 72* | 29 | 17 | -46 | 6 | 35
O=C(NC(CC1=CCCCC1)c1ccc2ccccc2c1)C(F)(F)F (stereo not drawn) | 7 | nt | nt | nt | nt | nt | nt
Cc1ccc(-n2c(C(C)C)nc3oc4ccccc4c(=O)c3c2=O)cc1 | -50 | -198 | -2 | 3 | -138 | -5 | -72
COc1cc(SC)ccc1C(=O)Nc1cccc(C)n1 | -8 | -153 | -15 | -2 | -153 | -83 | -69
O=[N+]([O-])c1ccc(N=Nc2ncc[nH]2)cc1 | -31 | 82* | -13 | nt | -145 | -5 | 21
COc1cc(CN2CCN(CCCc3ccccc3)CC2CCO)cc(OC)c1 (stereo not drawn) | 15 | -3 | 0 | nt | -21 | 17 | nt
C/C(=N\NC(=O)c1cccc(Br)c1)c1ccccn1 | -1 | 92* | 29 | 50 | -95 | 89* | 1
Cc1ccc(S(=O)(=O)N2CCC(C(=O)N[C@@H](C)C(=O)Nc3ccc(F)cc3)CC2)cc1 | 4 | -13 | -1 | nt | 0 | nt | nt
CC(=O)c1ccc(NC(=O)NC2CCCCCCC2)cc1 | -61 | -150 | 1 | 11 | -159 | -91 | -71
N/C(=N\OC(=O)c1ccccc1Cl)c1ccccc1 | -32 | -217 | -22 | nt | -235 | -93 | -99
COc1cc(C=Nn2c(-c3ccccc3F)n[nH]c2=S)ccc1OCc1ccccc1 | -15 | nt | nt | nt | nt | nt | nt
Cc1ccc(NC(=S)c2ccc(N(C)C)cc2)cc1 | -66 | -199 | -11 | nt | -96 | -134 | -49
CCc1ccc(NC(=O)c2cc(C(C)C)on2)cc1 | -27 | -215 | -9 | nt | -155 | -40 | -128
O=C(NNC(=O)C12CC3CC(CC(O)(C3)C1)C2)c1ccccc1O | -4 | -7 | 2 | -18 | -3 | -12 | nt
Cc1ccsc1/C=C/c1ccc2ccccc2n1 | -52 | -165 | -8 | nt | -162 | -51 | -105
CCOc1ccc2ccccc2c1C(=O)N1CCN(c2ccccc2)CC1 | 15 | 68* | 1 | nt | -11 | 6 | 9
Cc1cc(S(=O)(=O)NCCC2=CCCCC2)ccc1Br | 0 | -9 | -13 | 3 | -4 | -10 | nt

From PubChem
